Measurements from PubChem BioAssay (NCATS).
Results filed as inconclusive are left out. Unless noted, calls come from the whole dose curve; as a rule, active = well fitted curve in either direction with a large enough effect (not every such curve was filed as active); inconclusive = small, poorly fitted or top-dose-only effect, or another doubt; inactive = flat fitted curve, though single readings scatter.

Legend:
[1] = AP1 Signaling Pathway (AID 357); settings: ME-180 AP-1-bla reporter, EGF-induced, beta-lactamase ratio, 5 h; at 17.2 µM (top of the series) unless noted;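 note: ME-180 reporter cells stimulated with EGF at its EC50 level; % is set by controls: 0 for no effect and ±100 for the full control effect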
Procedure, shortened: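 A ratiometric CCF4 readout (405 nm excitation; 460 and 530 nm emission) quantified AP-1-driven beta-lactamase in ME-180 cells after 5 h with compound and EC50 EGF; AC50 values were derived for activators and inhibitors.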

[2] = NFAT Signaling Pathway (AID 444); settings: Jurkat NFAT-bla M1, carbachol, beta-lactamase ratio, 5 h; at 17.2 µM (top of the series) unless noted;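 note: carbachol stimulus at about its EC50 of 1 µM final; % is set by controls: 0 for no effect and ±100 for the full control effect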
Procedure, shortened: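 Jurkat cells carrying an NFAT-driven β-lactamase reporter and co-transfected muscarinic M1 receptor were treated with compound plus carbachol (1 uM final, an EC50 level) for 5 h at 37 °C. CCF4 loading followed for 1 h at RT; 460/530 nm ratio gave %activity.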

[3] = Stat Signaling Pathway (AID 446); settings: ME-180 (cervical carcinoma) SIE beta-lactamase reporter, IL-6 stimulated, 5 h; at 17.2 µM (top of the series) unless noted;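 note: ME-180 cervical cancer cells given 40 pM IL-6 alongside compound; SIE-controlled beta-lactamase reporter measured as 460/530 nm FRET emission ratio; % is set by controls: 0 for no effect and ±100 for the full control effect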
Procedure, shortened: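 Overnight-plated ME-180 cells bearing a STAT Inducible Element beta-lactamase reporter; 5 h co-exposure to compound and 40 pM IL-6; values normalized to 300 pM IL-6 and 125 nM JAK inhibitor controls.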

[4] = biological target: Glucocorticoid receptor (Homo sapiens) (UniProt P04150); assay: GR-GFP Redistribution (AID 450;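 active = compounds whose dose series gives a full or clear partial fitted curve of increased nuclear translocation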; note: potency is the fitted concentration of half-maximal effect)
Sequence of Glucocorticoid receptor (Homo sapiens) (P04150 whole entry, looked up): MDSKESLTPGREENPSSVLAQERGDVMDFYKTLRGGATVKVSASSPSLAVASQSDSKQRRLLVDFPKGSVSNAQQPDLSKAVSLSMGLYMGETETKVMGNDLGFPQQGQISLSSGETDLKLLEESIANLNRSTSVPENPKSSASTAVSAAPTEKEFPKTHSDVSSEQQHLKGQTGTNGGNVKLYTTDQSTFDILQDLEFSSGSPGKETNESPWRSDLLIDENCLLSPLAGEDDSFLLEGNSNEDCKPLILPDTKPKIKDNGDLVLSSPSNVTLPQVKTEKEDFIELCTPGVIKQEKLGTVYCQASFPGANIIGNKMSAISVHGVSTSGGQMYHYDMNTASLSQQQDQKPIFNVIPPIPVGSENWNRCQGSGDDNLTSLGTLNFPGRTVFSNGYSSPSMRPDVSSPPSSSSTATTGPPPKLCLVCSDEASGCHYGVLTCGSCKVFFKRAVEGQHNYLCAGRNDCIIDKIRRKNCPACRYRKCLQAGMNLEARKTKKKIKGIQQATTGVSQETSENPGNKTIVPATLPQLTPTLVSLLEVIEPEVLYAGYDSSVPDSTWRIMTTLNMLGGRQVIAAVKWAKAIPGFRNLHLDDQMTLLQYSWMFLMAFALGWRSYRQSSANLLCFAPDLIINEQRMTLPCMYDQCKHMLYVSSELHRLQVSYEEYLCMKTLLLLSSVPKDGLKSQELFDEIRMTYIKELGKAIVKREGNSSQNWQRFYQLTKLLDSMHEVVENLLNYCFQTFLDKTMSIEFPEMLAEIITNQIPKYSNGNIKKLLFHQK

O=C(NCc1cccnc1)NC(C(F)(F)F)C(F)(F)F
inactive: activity change, negative = inhibition [1] 12.5% | activity change, negative = inhibition [2] 2.52% | activity, negative = inhibition [3] 8.58% | Potency [4] > 20.6 µM

NC(=O)C(c1ccccc1)C1CCCC1 (centres undefined)
inactive: activity change, negative = inhibition [1] -5.55% | activity change, negative = inhibition [2] 1.68% | activity, negative = inhibition [3] 15.2% | Potency [4] > 20.6 µM

C=CCN1C(=O)CC(C(=O)NC)SC1=Nc1ccc(C(=O)OCC)cc1 (centres undefined)
inactive: activity change, negative = inhibition [1] -3.69% | activity change, negative = inhibition [2] 16.7% | activity, negative = inhibition [3] -3.3% | Potency [4] > 20.6 µM

COC(=O)c1ccc(C2/C(=C(/O)c3ccc(OC)cc3)C(=O)C(=O)N2Cc2ccco2)cc1 (centres undefined)
inactive: activity change, negative = inhibition [1] -4.01% | activity change, negative = inhibition [2] -12% | activity, negative = inhibition [3] -22.4% | Potency [4] > 20.6 µM

COc1ccc(C(=O)Nc2ccccc2N2CCOCC2)cc1Br
inactive: activity change, negative = inhibition [1] -21.1% | activity change, negative = inhibition [2] 9.59% | activity, negative = inhibition [3] -8.26% | Potency [4] > 20.6 µM

Nc1ccc(Cl)cc1/C(=N/O)c1ccccc1
inactive: activity change, negative = inhibition [1] -16.4% | activity change, negative = inhibition [2] -13.5% | activity, negative = inhibition [3] -5.27% | Potency [4] > 20.6 µM

CCCCCC(=O)N1CC2(CC)CN(C(=O)CCCCC)CC(CC)(C1)C2=O
inactive: activity change, negative = inhibition [1] -3.04% | activity change, negative = inhibition [2] -17.5% | activity, negative = inhibition [3] 4.63% | Potency [4] > 20.6 µM

Clc1ccc(-c2nn3c(-c4cccc(Cl)c4)nnc3s2)cc1
inactive: activity change, negative = inhibition [1] 10.2% | activity change, negative = inhibition [2] -4.86% | activity, negative = inhibition [3] 3.59% | Potency [4] > 20.6 µM

CCC1(C)Cc2c(sc3[nH]c(=O)[nH]c(=O)c23)CS1 (centres undefined)
inactive: activity change, negative = inhibition [1] 6.31% | activity change, negative = inhibition [2] 6.7% | activity, negative = inhibition [3] -2.55% | Potency [4] > 20.6 µM

COc1ccc(OC)c(C2=Nn3c(nnc3C3CCCCC3)SC2)c1
inactive: activity change, negative = inhibition [1] -18.2% | activity change, negative = inhibition [2] -5.08% | activity, negative = inhibition [3] -1.6% | Potency [4] > 20.6 µM

CC1(C)CC(=O)C(C2=NC(C)(C)Cc3ccccc32)=C(O)C1
inactive: activity change, negative = inhibition [1] 2.44% | activity change, negative = inhibition [2] 2.48% | activity, negative = inhibition [3] 0.129% | Potency [4] > 20.6 µM

CCOC(=O)c1c(C)n(C)c2ccc(OC)c(NC(=O)CN3CCSCC3)c12
inactive: activity change, negative = inhibition [1] -2.27% | activity change, negative = inhibition [2] -0.789% | activity, negative = inhibition [3] -8.37% | Potency [4] > 20.6 µM

COC(=O)c1ccc(C2/C(=C(\O)c3cccc(OC)c3)C(=O)C(=O)N2CCCN(C)C)cc1 (centres undefined)
inactive: activity change, negative = inhibition [1] 2.5% | activity change, negative = inhibition [2] 3.34% | activity, negative = inhibition [3] 5.36% | Potency [4] > 20.6 µM

CC(C)Oc1ccc(/C(O)=C2/C(=O)C(=O)N(CCN3CCOCC3)C2c2ccccc2)cc1 (centres undefined)
inactive: activity change, negative = inhibition [1] -9.89% | activity change, negative = inhibition [2] 19.7% | activity, negative = inhibition [3] -0.677% | Potency [4] > 20.6 µM

CCCCOC(=O)CSC1=C(C#N)C(c2ccc3c(c2)OCO3)CC(=O)N1 (centres undefined)
inactive: activity change, negative = inhibition [1] -13% | activity change, negative = inhibition [2] 19.6% | activity, negative = inhibition [3] -9.97% | Potency [4] > 20.6 µM

O=S1CCCSC1c1cccnc1 (centres undefined)
inactive: activity change, negative = inhibition [1] 5.36% | activity change, negative = inhibition [2] 9.76% | activity, negative = inhibition [3] 2.7% | Potency [4] > 20.6 µM

CCOC(=O)c1c(N)sc(=S)c2c1CCC2
inactive: activity change, negative = inhibition [1] -21.1% | activity change, negative = inhibition [2] -6.19% | activity, negative = inhibition [3] -7.28% | Potency [4] > 20.6 µM

CC1(C)Cc2c(sc3nc(SCC(=O)NCc4ccco4)n(-c4ccccc4)c(=O)c23)CS1
inactive: activity change, negative = inhibition [1] -19.4% | activity change, negative = inhibition [2] -13.9% | activity, negative = inhibition [3] -26.5% | Potency [4] > 20.6 µM

CCOc1cccc(-c2nnc3sc(-c4ccc(C)cc4)nn23)c1
inactive: activity change, negative = inhibition [1] 18.5% | activity change, negative = inhibition [2] -19.6% | activity, negative = inhibition [3] 24.1% | Potency [4] > 20.6 µM

CCOC(=O)C1=C(N)n2c(s/c(=C\c3ccco3)c2=O)=C(C(=O)OC(C)C)C1c1ccco1 (centres undefined)
inactive: activity change, negative = inhibition [1] 9.43% | activity change, negative = inhibition [2] -23.7% | activity, negative = inhibition [3] 4.26% | Potency [4] > 20.6 µM

CCC(NC(=O)Nc1cc(OC)c(OC)c(OC)c1)(C(F)(F)F)C(F)(F)F
inactive: activity change, negative = inhibition [1] -13.9% | activity change, negative = inhibition [2] 14.9% | activity, negative = inhibition [3] -1.91% | Potency [4] > 20.6 µM

Cc1cc(C)n(CC(=O)n2nc(C)cc2C)n1
inactive: activity change, negative = inhibition [1] 11.3% | activity change, negative = inhibition [2] -8.81% | activity, negative = inhibition [3] 8.01% | Potency [4] > 20.6 µM

Cc1ccc(S(=O)(=O)/C(C#N)=C/c2c(N3CCN(C)CC3)nc3ccccn3c2=O)cc1
inactive: activity change, negative = inhibition [1] -12.9% | activity change, negative = inhibition [2] -5.08% | activity, negative = inhibition [3] 1.8% | Potency [4] > 20.6 µM

N#CCCN(CCC#N)c1nnc(-c2ccccc2)s1
inactive: activity change, negative = inhibition [1] 8.96% | activity change, negative = inhibition [2] -5.89% | activity, negative = inhibition [3] 1.66% | Potency [4] > 20.6 µM

CCc1nc(SCc2cccnc2)c(C#N)cc1C
inactive: activity change, negative = inhibition [1] -8.39% | activity change, negative = inhibition [2] -24.2% | activity, negative = inhibition [3] 0.873% | Potency [4] > 20.6 µM

N#CC1=C(N)OC2=C(C(=O)CCC2)C1CCc1ccccc1 (centres undefined)
inactive: activity change, negative = inhibition [1] -2.2% | activity change, negative = inhibition [2] -13.6% | activity, negative = inhibition [3] 8.87% | Potency [4] > 20.6 µM

CCCC(=O)N1CCc2[nH]c3ccccc3c2C1
inactive: activity change, negative = inhibition [1] -13% | activity change, negative = inhibition [2] 13.8% | activity, negative = inhibition [3] -6.04% | Potency [4] > 20.6 µM

Cc1cc(=O)oc2c(CN3CCN(C)CC3)c(O)c(Cl)cc12
inactive: activity change, negative = inhibition [1] 16.9% | activity change, negative = inhibition [2] 25% | activity, negative = inhibition [3] 9.62% | Potency [4] > 20.6 µM

CCOC(=O)CSc1nc(N2CCOCC2)c2c(c1C#N)CC(C)(C)N(C)C2
inactive: activity change, negative = inhibition [1] -8.24% | activity change, negative = inhibition [2] -17.7% | activity, negative = inhibition [3] 1.11% | Potency [4] > 20.6 µM

CC(=O)c1ccc(C#CC(C)(C)O)s1
inactive: activity change, negative = inhibition [1] 6.06% | activity change, negative = inhibition [2] -7.12% | activity, negative = inhibition [3] 2.81% | Potency [4] > 20.6 µM

CCn1nc(NC(=O)c2cccnc2)c2cc3ccccc3nc21
inactive: activity change, negative = inhibition [1] -12.7% | activity change, negative = inhibition [2] 9.22% | activity, negative = inhibition [3] -4.62% | Potency [4] > 20.6 µM

CCOC(=O)CC(=O)CSc1nc2c(cc1C#N)CCCCCC2
inactive: activity change, negative = inhibition [1] -15.8% | activity change, negative = inhibition [2] 2.93% | activity, negative = inhibition [3] -11.8% | Potency [4] > 20.6 µM

C=CCn1c(-c2ccccc2)n[nH]c1=S
inactive: activity change, negative = inhibition [1] 6.97% | activity change, negative = inhibition [2] -4.63% | activity, negative = inhibition [3] 3.46% | Potency [4] > 20.6 µM

COc1cc(-c2nn3c(-c4ccccn4)nnc3s2)cc(OC)c1OC
inactive: activity change, negative = inhibition [1] 1.69% | activity change, negative = inhibition [2] 10.9% | activity, negative = inhibition [3] 1.47% | Potency [4] > 20.6 µM

C[N+]1(CCNC(=O)/C=N/O)CCCCC1
inactive: activity change, negative = inhibition [1] 7.1% | activity change, negative = inhibition [2] -12.9% | activity, negative = inhibition [3] 5.42% | Potency [4] > 20.6 µM

Cc1nnc2n(-c3ccccc3)c(=O)c3c4c(sc3n12)CC(C)CC4 (centres undefined)
inactive: activity change, negative = inhibition [1] 3.4% | activity change, negative = inhibition [2] -3.87% | activity, negative = inhibition [3] -2.29% | Potency [4] > 20.6 µM
